Screening data deposited in PubChem BioAssay by The Scripps Research Institute Molecular Screening Center.
The list is not random: actives were taken first. Their share in the collection is about 1.1%.
GalR3 antag: blocks the human galanin receptor 3 | 360,000 compounds, 0.44% hits | HEK293 GalR3-CNG cAMP membrane potential fluorescence; galR3 body fused to GalR1 C-terminus | AID 651719 | inhibition, % at 3 µM;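 active means inhibition above the screen-wide average plus 3 SD, cut at about 13% in these data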;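 further: forskolin and galanin both at EC90 stimulate the cells; cAMP rise reported by CNG channel membrane potential dye signal; 0% = forskolin plus galanin with DMSO and 100% = forskolin alone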
Target sequence (O60755 1-299 limits assumed): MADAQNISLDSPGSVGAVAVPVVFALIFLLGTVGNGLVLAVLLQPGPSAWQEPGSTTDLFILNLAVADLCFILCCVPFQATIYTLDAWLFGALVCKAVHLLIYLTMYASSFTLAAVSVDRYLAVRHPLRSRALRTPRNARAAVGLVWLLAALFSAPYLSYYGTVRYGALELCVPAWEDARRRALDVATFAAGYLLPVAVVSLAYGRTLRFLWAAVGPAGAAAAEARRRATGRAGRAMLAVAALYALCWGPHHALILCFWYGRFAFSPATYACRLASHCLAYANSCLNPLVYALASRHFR
NR2F2 inh: NR2F2 (human) inhibition, primary screen | P24468 | HEK293T NGFI-A luciferase reporter, luminescence | inhibition, % at 8.6 µM | 370,000 compounds, 0.7% hits | AID 686940;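 active means inhibition above a per-plate cutoff, mean inhibition of test wells between control levels plus 3 SD, cut at about 38% in these data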;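 further: cells cotransfected with COUP-TFII expression vector driving the NGFI-A reporter; 0% = median of COUP-TF2 test wells and 100% = reporter-only cells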
NCOA1 inh: inhibitors of human steroid receptor coactivator 1 (SRC1). Q15788. HEK293 GAL4-SRC1 luciferase reporter, luminescence. inhibition, % at 3.6 µM. 360,000 compounds, 0.12% hits. AID 588354;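 active means inhibition above the campaign mean plus 3 SD, with each screening campaign given its own cutoff, cut at about 60% in these data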;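 further: 0% = DMSO treated cells and 100% = gossypol at 36 µM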
NCOA2 inhibitor: human SRC2 (NCOA2) inhibition. Q15596. HEK293 GAL4-SRC2 luciferase reporter, luminescence. inhibition, % at 9 µM. 370,000 compounds, 0.17% hits. AID 651957;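 active means inhibition above the mean inhibition of all tested compounds plus 3 SD, set per campaign, cut at about 52% in these data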;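 further: 0% = DMSO treated cells and 100% = cells given Gossypol at 36 µM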
SRC3 inh: inhibits human SRC3 coactivator | Q9Y6Q9 | HEK293 GAL4-SRC3 luciferase reporter, luminescence | inhibition, % at 3.6 µM | 360,000 compounds, 0.17% hits;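 active means inhibition above a per-campaign cutoff, the mean of all compounds plus 3 SD, cut at about 60% in these data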;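 further: 0% = DMSO-treated cells and 100% = gossypol-treated cells at 36 µM; higher means less SRC3-driven luciferase light from the GAL4 reporter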
NR5A2 inv ag: suppresses constitutive activity of human LRH-1; HEK293T StAR-luciferase reporter, LRH-1 transfected, 24 h; inhibition, % at 3.6 µM; 360,000 compounds, 0.13% hits; AID 602396;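 active means inhibition above the mean inhibition of all tested compounds plus 3 SD, cut at about 73% in these data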;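 further: 0% = DMSO wells and 100% = reporter-only cells lacking LRH-1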
GalR3 conf: confirmation of human galanin receptor 3 antagonists; shares compounds with GalR3 antag; HEK293 GalR3 CNG cAMP biosensor, membrane potential fluorescence; galR3 fused to GalR1 carboxy tail; challenged with forskolin and galanin at EC90; 1,600 compounds, 59% hits; inhibition, % at 3 µM;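 active means inhibition above the primary screen's cutoff, the mean inhibition of all screened compounds plus 3 SD, cut at about 13% in these data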;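 further: 0% = forskolin plus galanin and 100% = forskolin alone with DMSO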
HEK-CNG parental: parental cell agonism counter-screen for GalR3 antagonists | AID 652268 | activation, % at 3 µM | HEK293-CNG parental cells, cAMP membrane potential fluorescence; normalised: DMSO wells 0%, forskolin wells 100% | 1,600 compounds, 10% hits | shares compounds with GalR3 antag; in the data active means activation above about 1.3%
Gal4-VP16 ctr: inhibits VP16 reporter, flagging COUP-TFII antagonist hits; shares compounds with NR2F2 inh; 2,500 compounds, 25% hits; inhibition, % at 8.5 µM; HEK293 Gal4-VP16 luciferase reporter, luminescence; in the data active means inhibition above about 13%
NR2F2 inh conf: confirmation of human COUP-TFII (NR2F2) inhibitors. shares compounds with NR2F2 inh. HEK293 NGFI-A luciferase reporter, luminescence. inhibition, % at 8.5 µM. 2,500 compounds, 45% hits. AID 687008;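 active means mean inhibition over three repeats above a set limit taken from the earlier primary screen, cut at about 38% in these data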;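 further: 100% = cells given the luciferase reporter alone without the COUP-TF2 vector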
* hit, by the source's call; · = not tested or not shown.

SMILES	GalR3 antag	NR2F2 inh	NCOA1 inh	NCOA2 inhibitor	SRC3 inh	NR5A2 inv ag	GalR3 conf	HEK-CNG parental	others
CCOc1cccc(CNCCc2c(C)[nH]c3ccc(OC(F)(F)F)cc23)c1O	72*	51*	22	26	23	28	96*	0	Gal4-VP16 ctr=-3;NR2F2 inh conf=41*
C=CCn1c(O)c(C(CC)=Nc2cccc(C(=O)O)c2)c(=O)[nH]c1=O	15*	-10	-8	12	10	-9	5	0
CCCCCCC(=O)c1c(O)n(-c2ccc(OC)cc2)c(=O)[nH]c1=O (tested in a mixture with another compound)	-4	15	2	2	10	-11	·	·
Clc1ccc(COC(Cn2ccnc2)c2ccc(Cl)cc2Cl)c(Cl)c1 (configuration not stated)	·	3	-10	19	5	-7	·	·
O=C(N/N=C/c1c(O)n(CCc2ccccc2)c(=O)[nH]c1=O)c1ccccc1O	77*	0	-3	6	-11	-6	53*	0
CC1OC(OC2C=C3CCC4C(CCC5(C)C(c6ccc(=O)oc6)CCC45O)C3(C)CC2)C(O)C(OC2OC(CO)C(O)C(O)C2O)C1O (configuration not stated)	14*	78*	91*	70*	88*	97*	39*	4.1*	Gal4-VP16 ctr=54*;NR2F2 inh conf=80*
C=CCn1c(O)c(C=NCCCOc2ccc(CC)cc2)c(=O)[nH]c1=S	-6	3	-2	2	-3	8	·	·
Fc1ccc(C[n+]2c(-c3ccccc3)cc(-c3ccccc3)cc2-c2ccccc2)cc1	-5	23	·	-4	·	·	·	·
CC1=CC2OC3CC4OC(=O)C=CC=CC(C(C)O)OCC(O)C5(C)OC5C(=O)OCC2(CC1O)C4(C)C31CO1 (configuration not stated)	-5	92*	96*	65*	93*	98*	·	·	Gal4-VP16 ctr=19*;NR2F2 inh conf=89*
O=C1CC23c4ccccc4N4C(=O)CC5OCC=C6CN1C2CC6C5C43 (configuration not stated)	3	-14	0	-41	8	2	·	·
CNC(=O)Nc1ccc(C(=O)N/N=C\C23CC[C@@H](O)CC2(O)CC[C@@H]2[C@@H]3CCC3(C)C(C4=CC(=O)OC4)CCC23O)cc1 (some centres not stated)	-3	1	-15	-21	9	-12	·	·
CCCCn1c(NS(=O)(=O)c2ccc(C)cc2)c(C(=O)OCC)c2nc3ccccc3nc21	2	31	5	4	12	2	·	·
COc1ccc(-n2nnnc2C(c2cc3ccccc3o2)N2CCC(n3c(=O)[nH]c4ccccc43)CC2)cc1 (configuration not stated)	42*	99*	37	42	60	44	27*	0	Gal4-VP16 ctr=-3;NR2F2 inh conf=60*
CN1CCN(c2ccc([N+](=O)[O-])c3no[n+]([O-])c23)CC1	-7	98*	96*	94*	94*	93*	·	·	Gal4-VP16 ctr=96*;NR2F2 inh conf=109*
C#CCOC(=O)C1=CCCN(C)C1	·	-1	-2	16	-1	-7	·	·
CC[C@@H](O)C[C@H]1CCC[C@@]2(C[C@@H]3OC(=O)/C=C/[C@@](C)(O)[C@@H](O)[C@H](C)[C@@H](O)[C@H](OC4CCC(N(C)C)C(C)O4)[C@@H](O)[C@](C)(O)CCCCC/C=C/[C@@H]4CC(C)(C)O[C@@]4(O)C[C@H](O2)[C@H]3C)O1 (some centres not stated)	7	80*	69*	-17	73*	92*	·	·	Gal4-VP16 ctr=3;NR2F2 inh conf=73*
CCCCNS(=O)(=O)c1ccc(OCC(=O)N2CCN(Cc3ccc4c(c3)OCO4)CC2)cc1	14*	35	20	-2	33	32	17*	0
Cc1ccc(Cn2nc(C(=O)Nc3ccc(Br)cc3)cc2C)cc1	92*	53*	-41	-37	-39	14	104*	1	Gal4-VP16 ctr=-143;NR2F2 inh conf=19
O=c1[nH]c2ccccc2n1C1CCN(C(c2cccs2)c2nnnn2Cc2ccccc2)CC1 (configuration not stated)	-6	34	25	-5	48	28	·	·
O=c1[nH]c2ccccc2n1C1CCN(C(CCc2ccccc2)c2nnnn2-c2ccc3c(c2)OCCO3)CC1 (configuration not stated)	21*	4	-17	21	60	31	17*	0
CCOC(=O)[C@]12Cc3cc(C)ccc3[C@H]1N(C1CCCCC1)C(=O)c1ccccc12	34*	36	·	20	·	61	58*	1
C[C@]12CCC3C(CC[C@H]4C[C@@H](O)[C@H](O)C[C@]34C)C1CC[C@@H]2O (some centres not stated)	-6	11	-39	-44	-49	-23	·	·
O=P(NC1CCCCC1)(Oc1ccccc1)Oc1ccccc1	-5	-5	-21	14	-9	-9	·	·
CN1CCN(c2ccc([N+](=O)[O-])c(SCCO)c2)CC1	-5	-6	6	-4	21	10	·	·
C=C(CC1CC(O)[C@]2(C)OC3CC4OC5C[C@]6(C)O[C@]7(C)CCC8OC9C[C@]%10(C)OC%11C(C)=CC(=O)OC%11CC%10OC9C[C@@H](C)C8OC7CC6O[C@]5(C)C/C=C\C4OC3CC2O1)C(=O)O (some centres not stated)	-5	-10	-1	-2	14	10	·	·
SMILES	GalR3 antag	NR2F2 inh	NCOA1 inh	NCOA2 inhibitor	SRC3 inh	NR5A2 inv ag	GalR3 conf	HEK-CNG parental	others
Cc1nc2ccc(Cl)cc2c(=O)n1-c1cccc(Cl)c1	-8	1	-6	-12	-9	-17	·	·
CN(C)c1ccc(/C=C/C=C/c2sc3ccccc3[n+]2C)cc1	6	28	32	9	39	47	·	·
CC1=CC2OC3CC4OC(=O)C=CC=CC(=O)OCCC(C)C(O)C(=O)OCC2(CC1)C4(C)C31CO1 (configuration not stated)	-7	90*	95*	71*	94*	99*	·	·	Gal4-VP16 ctr=17*;NR2F2 inh conf=87*
COC(=O)C1=C(c2cccc(C#N)c2)C[C@@H]2CC[C@H]1N2C(=O)NC1CC1	15*	-9	13	-28	1	5	13*	0
CC(C)(C)c1cc([N+](=O)[O-])cc(C(C)(C)C)c1O	90*	21	·	-11	·	·	102*	1
C=C1C(=O)O[C@@H]2C[C@@H](C)[C@@H]3C=CC(=O)[C@@]3(C)[C@@H](O)[C@H]12	·	97*	37	85*	61	87*	·	·	Gal4-VP16 ctr=84*;NR2F2 inh conf=99*
COc1ccc(C(CC(=O)c2ccc3c(c2)OCO3)c2c(O)c3ccccc3oc2=O)cc1OC (configuration not stated)	-3	-4	2	-19	-6	2	·	·
Cn1c(O)c(C=NCCCCCCCCCCC(=O)O)c(=O)n(C)c1=O	17*	-5	7	16	5	-5	13*	0
CCOC(=O)[C@]12Cc3cc(Cl)ccc3[C@H]1N(C1CCCCC1)C(=O)c1cc(OC)ccc12	20*	59*	·	-2	·	97*	46*	4.3*	Gal4-VP16 ctr=53*;NR2F2 inh conf=60*
COC(=O)C1=C(C(=O)OC)C2OC1c1cc3ccccc3cc12	-3	13	-21	-13	-50	-3	·	·
